In PubChem BioAssay (NCI) one finds growth data, which are given here for eight compounds.

“And” between values parts separate entries of the source, which are not always exact repeats. Equal entries are not always repeated. Compounds without any hit were thinned out: in the full panel of roughly 83,000, 20% have a hit.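 Cells were grown in 96-well plates and exposed to the test compound at a single concentration for 48 hours; results are reported as percent growth, with values below 10 considered active.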 The source made the active and inactive calls.

What all share (test): NCI-60 one-dose screen, 48 h (100 = growth as untreated, 0 = no growth, -100 = all killed)
Holding throughout (details): 10 µM unless noted

For test [1], the system named is HCT-15 colon.
The test system of test [2] is HT29 colon.
Test [3] concerns SNB-75 CNS.
In test [4] the test system is SNB-19 CNS.
The test system of test [5] is U251 CNS.
Test [6] relates to PC-3 prostate.
Test [7] has as its system SK-MEL-5 melanoma.
Test [8] deals with UACC-62 melanoma.
The test system of test [9] is LOX IMVI melanoma.
The test system of test [10] is SK-MEL-2 melanoma.
Test [11] concerns EKVX NSCLC.
Test [12] deals with SN12C renal.
Test [13] relates to UO-31 renal.
The test system of test [14] is TK-10 renal.
Test [15] concerns ACHN renal.
The subject of test [16] is CAKI-1 renal.
For test [17], the system named is A498 renal.
In test [18] the test system is CCRF-CEM leukemia.
The test system of test [19] is MOLT-4 leukemia.
Test [20] concerns SK-MEL-28 melanoma.

Regarding `Cc1ccc(S(=O)(=O)Nc2ccc3cc([N+](=O)[O-])ccc3c2[N+](=O)[O-])cc1`, the growth was 71% (inactive) and 94.2% (inactive) in [1]; 93.3% (inactive) and 114% (inactive) in [2]; 80% (inactive) and 106% (inactive) in [3]; 85.6% (inactive) and 96.2% (inactive) in test [4]; 82.1% (inactive) and 88.2% (inactive) in [5]; 71.7% (inactive) and 73.4% (inactive) in test [6]. Further, the growth in test [7] was 86.1% (inactive); in test [8] it was 44% (inactive) and 69.1% (inactive); in [9], 82% (inactive) and 97.3% (inactive); in [10] it was 99.7% (inactive) and 87.5% (inactive); in test [11] it was 86% (inactive) and 75.7% (inactive); in test [12], 74.7% (inactive) and 91.6% (inactive). Also, the growth is 47.1% (inactive) and 58.1% (inactive) in test [13]; 78.5% (inactive) and 101% (inactive) in test [14]; 71.2% (inactive) and 94.5% (inactive) in [15]; 57.8% (inactive) and 69.4% (inactive) in [16]; 69.1% (inactive) and 83% (inactive) in [17]; 79.1% (inactive) and 39.4% (inactive) in [18]. Moreover, the growth in test [19] was 82.8% (inactive) and 63% (inactive).
`CCOC(=O)c1sc(N)nc1-c1ccccc1`: the growth was 97.3% (inactive) in test [1]; 96.8% (inactive) in [2]; 94.7% (inactive) in test [3]; 109% (inactive) in [4]; 98.8% (inactive) in test [5]; 98% (inactive) in [6]. In addition, the growth was 100% (inactive) in test [7]; 112% (inactive) in [8]; 95.5% (inactive) in test [9]; 109% (inactive) in test [20]; 95.9% (inactive) in test [10]; 104% (inactive) in [12]. The growth in test [13] is 85.4% (inactive); in test [14], 99% (inactive); in test [15], 93.7% (inactive); in test [17], 94.5% (inactive); in test [18] it was 97.7% (inactive); in [19] it was 96.1% (inactive).
Consider `CCOc1ccc2cc(-c3nn(CC4CCN(C)CC4)c4ncnc(N)c34)ccc2c1`, for which the growth in test [1] is 76% (inactive) and 29.8% (inactive); in [2] it was 69.2% (inactive) and 9.92% (active); in test [3], 50% (inactive) and 33.9% (inactive); in test [4], 92.8% (inactive) and 68.3% (inactive); in test [5], 83.8% (inactive) and 43.3% (inactive); in test [6], 85.8% (inactive) and 51.5% (inactive). In addition, the growth in test [7] is 87.2% (inactive) and -65.2% (active); in test [8] it was -24.5% (active); in [9], 77.7% (inactive) and 6.18% (active); in [20], 97.1% (inactive) and -58.3% (active); in [10] it was 108% (inactive); in test [11] it was 101% (inactive) and 56.5% (inactive). In addition, the growth in test [12] is 83.7% (inactive); in [14], 70.9% (inactive) and 77.8% (inactive); in [15], 96.5% (inactive) and 53.9% (inactive); in test [17] it was 74% (inactive) and 23.7% (inactive); in [18], 90.7% (inactive) and 3.75% (active); in test [19], 70.1% (inactive) and -4.41% (active).
As for `CCOc1ccc2nc3cc(N)ccc3c(N)c2c1`, the growth was 107% (inactive) and 90% (inactive) in test [1]; 75.7% (inactive) and 60.7% (inactive) in [2]; 47.6% (inactive) in test [3]; 10.5% (inactive) in [4]; -12.6% (active) and 5.58% (active) in test [5]; 61.8% (inactive) and 75.6% (inactive) in test [6]. Further, the growth is 43.2% (inactive) in [7]; 73.8% (inactive) in test [8]; 82.5% (inactive) in test [9]; 20% (inactive) and 24.6% (inactive) in test [10]; 57.3% (inactive) and 80% (inactive) in [11]; 18.5% (inactive) in test [12]. Moreover, the growth in test [13] is 74.9% (inactive) and 63% (inactive); in test [14], 117% (inactive) and 122% (inactive); in test [15], 90% (inactive) and 83.7% (inactive); in test [16] it was 100% (inactive) and 108% (inactive); in [17], 71% (inactive) and 79.9% (inactive); in test [18], 68.5% (inactive) and 54.2% (inactive). Besides, the growth in [19] was 34.9% (inactive) and 25.3% (inactive).
For the compound `CC(C)(O)Cn1cc(-c2ccc3nc(OC4CC4)ccc3c2)c2c(N)ncnc21`, the growth is 95.3% (inactive) and 73.8% (inactive) in [1]; 74% (inactive) and 44.6% (inactive) in [2]; 40.2% (inactive) and 37.9% (inactive) in [3]; 74.8% (inactive) and 64.3% (inactive) in test [4]; 82.1% (inactive) and 50.5% (inactive) in test [5]; 56.8% (inactive) and 48.2% (inactive) in test [6]. The growth is 84.3% (inactive) and 37.8% (inactive) in test [7]; 48.4% (inactive) in test [8]; 72.8% (inactive) and 30.4% (inactive) in test [9]; 87.8% (inactive) in test [10]; 85.8% (inactive) and 49.3% (inactive) in test [11]; 87.9% (inactive) and 38.6% (inactive) in test [12]. Moreover, the growth in test [13] is 63.7% (inactive) and 19.2% (inactive); in [14] it was 74.2% (inactive) and 55.3% (inactive); in [15], 86.2% (inactive) and 43.1% (inactive); in [16], 80.9% (inactive) and 70.1% (inactive); in test [17] it was 64.9% (inactive) and 21% (inactive); in [18], 67.2% (inactive) and 38% (inactive). The growth in test [19] is 56.6% (inactive) and 17.4% (inactive).
Regarding `O[C@H](c1cc(C(F)(F)F)nc2c(C(F)(F)F)cccc12)[C@@H]1CCCCN1`, the growth was 70.8% (inactive) and 82.5% (inactive) in test [1]; 47.5% (inactive) in test [2]; 29.7% (inactive) and 46.3% (inactive) in test [3]; 60.1% (inactive) and 65.9% (inactive) in test [4]; 42.6% (inactive) and 45.9% (inactive) in test [5]; 42.7% (inactive) and 45% (inactive) in [6]. Besides, the growth in test [7] is 84.9% (inactive) and 74.2% (inactive); in test [8], 70.5% (inactive) and 67.8% (inactive); in test [9], 11.6% (inactive) and 7.96% (active); in [10], 73.6% (inactive) and 52.5% (inactive); in test [11], 65.5% (inactive) and 82.8% (inactive); in [12], 65.9% (inactive) and 55.1% (inactive). The growth in [13] was 50.5% (inactive) and 31.7% (inactive); in test [14], 56.9% (inactive) and 63.8% (inactive); in test [15] it was 40.1% (inactive) and 45.8% (inactive); in test [16], 72.7% (inactive) and 50.9% (inactive); in [17], 67% (inactive) and 52% (inactive); in [18], 76.5% (inactive) and 71.6% (inactive). The growth in [19] is 32.7% (inactive).
For `Cc1cc(C)c(N)c(Br)c1`, the growth was 106% (inactive) and 95.4% (inactive) in [1]; 102% (inactive) and 90.4% (inactive) in test [2]; 83.3% (inactive) and 74.5% (inactive) in test [3]; 107% (inactive) and 94.7% (inactive) in [4]; 105% (inactive) and 104% (inactive) in test [5]; 102% (inactive) and 91.9% (inactive) in test [6]. In addition, the growth in test [7] is 103% (inactive) and 96.3% (inactive); in [8], 108% (inactive) and 94.5% (inactive); in test [9], 106% (inactive) and 96.4% (inactive); in [10], 96.9% (inactive) and 99.3% (inactive); in test [11] it was 110% (inactive) and 97.1% (inactive); in test [12] it was 110% (inactive) and 101% (inactive). Also, the growth in [13] was 92.3% (inactive) and 87.9% (inactive); in [14], 108% (inactive) and 112% (inactive); in [15], 106% (inactive) and 95.4% (inactive); in test [16], 91.4% (inactive) and 74.5% (inactive); in test [17], 134% (inactive) and 88.8% (inactive); in test [18], 97.4% (inactive) and 90.1% (inactive). The growth in test [19] was 106% (inactive) and 111% (inactive).
`CC(C)CNC(=O)c1ccccc1C(=O)NC1(C(=O)NCC(C)C)CCCC1`: the growth was 103% (inactive) and 106% (inactive) in test [1]; 105% (inactive) and 104% (inactive) in [2]; 87.9% (inactive) and 94.6% (inactive) in [3]; 105% (inactive) and 108% (inactive) in test [4]; 109% (inactive) and 105% (inactive) in test [5]; 97.9% (inactive) and 96.3% (inactive) in test [6]. Further, the growth in test [7] is 106% (inactive) and 115% (inactive); in test [8] it was 103% (inactive) and 107% (inactive); in test [9], 90.4% (inactive) and 101% (inactive); in test [10], 103% (inactive) and 100% (inactive); in [11], 96.7% (inactive) and 109% (inactive); in test [12], 99.8% (inactive) and 107% (inactive). Moreover, the growth is 83.5% (inactive) and 86.1% (inactive) in [13]; 111% (inactive) and 114% (inactive) in test [14]; 102% (inactive) and 104% (inactive) in test [15]; 90.6% (inactive) and 98% (inactive) in test [16]; 84.2% (inactive) and 123% (inactive) in test [17]; 88.4% (inactive) and 104% (inactive) in test [18]. Also, the growth in test [19] is 102% (inactive) and 88.6% (inactive).
